Laboratory results reported in PubChem BioAssay (NCATS).
Inconclusive results are not listed. A structure can be active in one record and inactive in another. Activity calls are given as the source filed them. The call rests on the fitted dose curve; in most records, active means well fitted inhibition curve with a large enough effect; inconclusive means small, poorly fitted or top-dose-only effect; inactive means flat fitted curve, though single readings scatter.

Biological target: Glutathione peroxidase 1 (Homo sapiens) (UniProt P07203)
Test: Primary qHTS Assay for Inhibitors of Recombinant Selenoprotein Glutathione Peroxidase 1 (GPX1) (AID 1845191)
Conditions: recombinant GPX1, GR-coupled NADPH fluorescence, 15 min; series mostly up to 48.8 µM; activity, negative = inhibition: at the top concentration
In short: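 GR-coupled readout: NADPH consumption tracked by fluorescence, ex 340/em 450 nm, at t=0 and after 15 min at RT. Final mix 10 nM GPX1, 1 mM GSH, 0.5 mM CHP, 0.5 mM NADPH, 100 nM GR, 0.01% BSA, following 30 min enzyme–compound preincubation.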
Further: nearly all actives have a fitted effect of over 65% in size.
On the % scale 0 is the no-effect control and ±100 the full control effect; potency means the concentration at half of the fitted maximal effect.

Sequence of Glutathione peroxidase 1 (Homo sapiens) (P07203 whole entry, looked up): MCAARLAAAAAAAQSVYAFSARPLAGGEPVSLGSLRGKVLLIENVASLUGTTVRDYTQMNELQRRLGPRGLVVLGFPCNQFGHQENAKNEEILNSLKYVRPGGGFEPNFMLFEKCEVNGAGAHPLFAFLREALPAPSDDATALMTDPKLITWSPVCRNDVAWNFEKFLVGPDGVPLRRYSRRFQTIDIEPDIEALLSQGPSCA

| Structure (SMILES) | outcome | activity, negative = inhibition | Potency |
| --- | --- | --- | --- |
| O=C(Nc1ncc([N+](=O)[O-])s1)c1ccccc1O | inactive | – | – |
| CC/C(C)=C/C(=O)OC1C(OC2(C)CCC3C(C4C(C)CCC42)C3(C)C)OC(C)C(O)C1O (centres undefined) | inactive [at 27.7 µM] | – | – |
| CC(C)S(=O)(=O)c1ccc2nccc(Nc3ccc4scnc4c3)c2c1 | inactive | – | – |
| Cn1sc(=O)n(Cc2ccccc2)c1=O | – | -0.935% (inactive) | – |
| CC(C)C(C)C(O)C1CC23CC(=O)C4(O)C(=C2CCC3C1C)C=CC1(O)CC(O)CCC14C (centres undefined) | – | -6.68% [at 27.7 µM] (inactive) | – |
| S=C(c1ccc(-c2ccc(Cl)c(Cl)c2)o1)N1CCCCC1 | – | – | 25.5 µM (active) |
| CN[C@@H]1[C@H](O[C@H]2[C@H](O[C@@H]3[C@@H](O)[C@H](O)[C@@H](N=C(N)N)[C@H](O)[C@H]3N=C(N)N)O[C@@H](C)[C@]2(O)CO)O[C@@H](CO)[C@H](O)[C@H]1O | inactive | – | – |
| CCC(C)/C=C(C)/C=C/C1=CC2=C(Cl)C(=O)C(C)(OC(C)=O)C(=O)C2(O)C(OC)O1 (centres undefined) | – | -0.778% [at 27.7 µM] (inactive) | – |
| O=C(NCCN1CCN(c2cccc3c2OCCO3)CC1)c1ccc(F)cc1 | – | 4.13% (inactive) | – |
| COc1ccc2cc3c(NC(=O)c4ccco4)nn(C)c3nc2c1 | – | -16.6% (inactive) | – |
| CCCn1cc2c(nc(NC(=O)Nc3ccc(OC)cc3)n3nc(-c4ccco4)nc23)n1 | – | -9.26% (inactive) | – |
| CC[C@H](C)/C=C(C)/C=C/C1=CC2=CC(=O)[C@]3(C)OC(=O)[C@@H](C(C)=O)[C@@H]3C2=CO1 | inactive [at 27.7 µM] | – | – |
| C/C=C/C=C/c1cc2c(C=O)c(O)c(CC=C(C)C)cc2o1 | inactive | – | – |
| CN(C)C(=O)Nc1cc(-c2ccccc2)ccc1N(C)C | – | -8.22% (inactive) | – |
| CC(C)NC(=O)COc1cccc(-c2nc(Nc3ccc4[nH]ncc4c3)c3ccccc3n2)c1 | – | 0.297% (inactive) | – |
| C=C1C(=O)OC2CC(C)C(CCC(C)=O)=CCC12 (centres undefined) | inactive | – | – |
| COc1ccc2nc3n[nH]c(C)c3c(NCCOCCO)c2c1 | – | – | inactive |
| CCC(C)C(=O)O[C@H]1[C@@H](OC(=O)c2ccoc2)C[C@](C)(O)[C@]23OC(C)(C)[C@H](C[C@H](OC(=O)c4ccoc4)[C@]12COC(C)=O)[C@H]3OC(C)=O (some centres undefined) | inactive [at 15.3 µM] | – | – |
| COc1ccc(-c2c(C)nn3c(NCCN4CCOCC4)cc(C)nc23)cc1OC | inactive | – | – |
| CC(C)c1cc(-c2ccc(F)c3ccccc23)nc(N)n1 | – | -17.8% (inactive) | – |
| C=CC(=O)N1CCC[C@@H](n2nc(-c3cccc(C(=O)Nc4ccc(C(C)C)c(C)c4)c3)c3c(N)ncnc32)C1 | – | -4.98% (inactive) | – |
| Cc1onc(-c2ccccc2)c1C(=O)N1CCN(c2ccc([N+](=O)[O-])cc2Cl)CC1 | – | -17.7% (inactive) | – |

Biological target: Phospholipid hydroperoxide glutathione peroxidase GPX4 (Homo sapiens) (UniProt P36969)
Test: Primary qHTS Assay for Inhibitors of Recombinant Selenoprotein Glutathione Peroxidase 4 (GPX4) (AID 1845192)
Conditions: recombinant GPX4, GR-coupled NADPH fluorescence, 15 min; series mostly up to 50 µM; activity change, negative = inhibition: at the top concentration
In short: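 Steps: GPX4 plus compound, 30 min RT; add GR/GSH/NADPH master mix; start with cumene hydroperoxide; read 340/450 nm fluorescence at 0 and 15 min. Finals were 200 nM GPX4, 1 mM GSH, 0.5 mM CHP, 0.5 mM NADPH, 100 nM GR.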

Sequence of Phospholipid hydroperoxide glutathione peroxidase GPX4 (Homo sapiens) (P36969 whole entry, looked up): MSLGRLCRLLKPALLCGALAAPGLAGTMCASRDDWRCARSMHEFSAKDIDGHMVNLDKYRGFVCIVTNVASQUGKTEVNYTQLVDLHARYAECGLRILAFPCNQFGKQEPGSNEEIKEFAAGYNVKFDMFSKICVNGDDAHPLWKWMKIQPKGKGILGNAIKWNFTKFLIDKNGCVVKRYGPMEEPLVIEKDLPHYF

| Structure (SMILES) | outcome | activity change, negative = inhibition | Potency |
| --- | --- | --- | --- |
| CC(=O)S[C@@H]1CC2=CC(=O)CC[C@]2(C)[C@H]2CC[C@@]3(C)[C@@H](CC[C@@]34CCC(=O)O4)[C@H]12 | inactive | – | – |
| C=CC(C)(O)CC[C@@H]1[C@@]2(C)CCCC(C)(C)C2CC[C@@]1(C)O (some centres undefined) | – | 17.5% (inactive) | – |
| Cc1c(Cl)cccc1S(=O)(=O)Nc1nc(NCCc2ccccc2)nc2c1CN(Cc1ccccc1)CC2 | – | -19.3% (inactive) | – |
| COc1cc2c(cc1OC)CN(C(=O)/C=C/c1c(-c3ccccc3)n(C)c3ncccc13)CC2 | – | -9.54% (inactive) | – |
| CCOC(=O)COc1ccc2c(=O)cc(-c3ccccc3)oc2c1 | – | -33.4% (inactive) | – |
| COC(=O)N1CC2(CC2)C[C@H](C(=O)NO)[C@H]1C(=O)N1CCN(c2ccccc2)CC1 | – | 3.14% (inactive) | – |
| NCCCC[C@H](NC(=O)[C@@H]1CCCN1C(=O)[C@@H]1CSSC[C@H](N)C(=O)N[C@@H](Cc2ccc(O)cc2)C(=O)N[C@@H](Cc2ccccc2)C(=O)N[C@@H](CCC(N)=O)C(=O)N[C@@H](CC(N)=O)C(=O)N1)C(=O)NCC(N)=O | – | – | 17.8 µM (active) |
| Cc1cc2c(F)c(Oc3ncnn4cc(OCC(C)OC(=O)C(C)N)c(C)c34)ccc2[nH]1 (centres undefined) | – | -7.38% (inactive) | – |
| CC[C@@H](Nc1c(Nc2cccc(C(=O)N(C)C)c2O)c(=O)c1=O)c1cc(C(C)C)co1 | – | -25.2% (inactive) | – |
| C=C(NC(=O)C(=C)NC(=O)c1csc(C2=NC3c4csc(n4)C4NC(=O)c5csc(n5)C(C(C)(O)C(C)O)NC(=O)C5CSC(=N5)/C(=C/C)NC(=O)C(C(C)O)NC(=O)c5csc(n5)C3(CC2)NC(=O)C(C)NC(=O)C(=C)NC(=O)C(C)NC(=O)C(C(C)CC)NC2C=Cc3c(C(C)O)cc(nc3C2O)C(=O)OC4C)n1)C(N)=O (centres undefined) | – | -17.8% (inactive) | – |
| CCC1C(=O)N(C)c2cnc(Nc3ccc(C(=O)NC4CCN(C)CC4)cc3OC)nc2N1C1CCCC1 (centres undefined) | – | -16.4% (inactive) | – |
| CS(=O)(=O)Nc1cc2occ(NC=O)c(=O)c2cc1Oc1ccccc1 | – | – | 18 µM (active) and inactive |
| C=C1/C(=C/C=C2\CCC[C@]3(C)[C@@H]([C@H](C)/C=C/[C@H](O)C4CC4)CC[C@@H]23)C[C@@H](O)C[C@@H]1O | – | -13.9% (inactive) | – |
| CC1(C)S[C@@H]2[C@H](NC(=O)C(C(=O)Oc3ccc4c(c3)CCC4)c3ccccc3)C(=O)N2[C@H]1C(=O)O (some centres undefined) | – | – | 8.91 µM (active) |
| NC(=O)c1cnc(N[C@@H]2CCCC[C@H]2N)nc1Nc1cccc(-n2nccn2)c1 | – | -4.71% (inactive) | – |
| O=C(CCCN1CCC(n2c(=S)[nH]c3ccccc32)CC1)c1ccc(F)cc1 | – | – | 4.47 µM (active) |
| CS(=O)(=O)c1ccc(Oc2cc(F)cc(C#N)c2)c2c1[C@H](O)C(F)(F)C2 | – | -5.58% (inactive) | – |
